Source: PubChem BioAssay AID1159580 (chemical genetic matrix, 2015)
Several values for one entry are separate records, joined by “and”; a condition that tells them apart may be missing. Identical values can stand only once. Among all 5,500 compounds or so, about 2,000 (36%) were called active. About 18% were inconclusive and are not listed. Cut-off read from the data, not from the text of the source: active = normalized growth mostly below about 0.91 (no sharp cut-off); inconclusive = no clear call, values can overlap the other calls; inactive = mostly above about 0.92. This is one part of the list.

Test: chemical genetic growth profiling, strain panel (AID 1159580);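 note: tested at 20 µM; growth read once vehicle control cultures reached saturation at 30 °C; 1 = growth at the plate median or of vehicle wells; lower values mean less growth of the strain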
Conditions: growth OD

Measured: normalized growth

CC12CC3CC(C)(C1)CC(N)(C3)C2
inactive: S. cerevisiae deletion strains, locus YJR075W, strain HOC1, active compounds read low 1.01 | S. cerevisiae deletion strains, locus YKL009W, strain mrt4, active compounds read low 1.03 | S. cerevisiae deletion strains, locus YKL068W, active compounds read low 0.999 | S. cerevisiae deletion strains, locus YKL085W, strain MDH1 (second series), active compounds read low 0.996 | S. cerevisiae deletion strains, locus YKL085W, strain MDH1, active compounds read low 0.996 | S. cerevisiae deletion strains, locus YKL160W, strain elf1, active compounds read low 1 | S. cerevisiae deletion strains, locus YKL190W, strain CNB1, active compounds read low 0.999 | S. cerevisiae deletion strains, locus YKR001C, strain vps1, active compounds read low 1.02 | S. cerevisiae deletion strains, locus YKR026C, strain gcn3, active compounds read low 0.982 | S. cerevisiae deletion strains, locus YKR091W, strain srl3, active compounds read low 0.99 | S. cerevisiae deletion strains, locus YLL001W, strain dnm1, active compounds read low 0.972 | S. cerevisiae deletion strains, locus YLL026W, active compounds read low 0.995 | S. cerevisiae deletion strains, locus YLL041C, strain sdh2, active compounds read low 0.997 | S. cerevisiae deletion strains, locus YLR027C, strain aat2, active compounds read low 0.991 | S. cerevisiae deletion strains, locus YLR039C, strain RIC1, active compounds read low 1.04 | S. cerevisiae deletion strains, locus YLR058C, strain SHM2, active compounds read low 0.999 | S. cerevisiae deletion strains, locus YLR102C, strain apc9, active compounds read low 0.996 | S. cerevisiae deletion strains, locus YLR113W, strain HOG1, active compounds read low 0.996 | S. cerevisiae deletion strains, locus YLR221C, strain rsa3, active compounds read low 1 | S. cerevisiae deletion strains, locus YLR258W, strain gsy2, active compounds read low 1 | S. cerevisiae deletion strains, locus YLR262C, strain YPT6 (second series), active compounds read low 1 | S. cerevisiae deletion strains, locus YLR262C, strain YPT6, active compounds read low 0.979 | S. cerevisiae deletion strains, locus YLR268W, strain sec22, active compounds read low 1.07 | S. cerevisiae deletion strains, locus YLR320W, strain mms22, active compounds read low 1 | S. cerevisiae deletion strains, locus YLR330W, strain CHS5, active compounds read low 1 | S. cerevisiae deletion strains, locus YLR342W, strain FKS1 (second series), active compounds read low 1.01 | S. cerevisiae deletion strains, locus YLR342W, strain FKS1, active compounds read low 0.985 | S. cerevisiae deletion strains, locus YLR357W, strain rsc2, active compounds read low 0.969 | S. cerevisiae deletion strains, locus YLR370C, strain arc18, active compounds read low 0.995 | S. cerevisiae deletion strains, locus YLR371W, strain rom2, active compounds read low 1.01 | S. cerevisiae deletion strains, locus YLR384C, strain iki3, active compounds read low 0.99 | S. cerevisiae deletion strains, locus YLR418C, strain cdc73, active compounds read low 1.01 | S. cerevisiae deletion strains, locus YML016C, strain PPZ1, active compounds read low 0.998 | S. cerevisiae deletion strains, locus YML032C, strain rad52, active compounds read low 1.02 | S. cerevisiae deletion strains, locus YML120C, strain ndi1, active compounds read low 1 | S. cerevisiae deletion strains, locus YML124C, strain tub3, active compounds read low 1.01 | S. cerevisiae deletion strains, locus YMR058W, strain fet3, active compounds read low 0.993 | S. cerevisiae deletion strains, locus YMR078C, strain ctf18, active compounds read low 1 | S. cerevisiae deletion strains, locus YMR125W, strain sto1, active compounds read low 0.975 | S. cerevisiae deletion strains, locus YMR129W, active compounds read low 0.979 | S. cerevisiae deletion strains, locus YMR205C, strain PFK2, active compounds read low 0.993 | S. cerevisiae deletion strains, locus YMR223W, strain ubp8, active compounds read low 0.986 | S. cerevisiae deletion strains, locus YMR231W, strain pep5, active compounds read low 0.982 | S. cerevisiae deletion strains, locus YMR263W, strain SAP30, active compounds read low 1.01 | S. cerevisiae deletion strains, locus YMR307W, strain GAS1, active compounds read low 0.964 and 0.971 | S. cerevisiae deletion strains, locus YNL067W, strain RPL9B, active compounds read low 1.02 | S. cerevisiae deletion strains, locus YNL071W, strain lat1, active compounds read low 0.986 | S. cerevisiae deletion strains, locus YNL128W, strain TEP1, active compounds read low 1.01 | S. cerevisiae deletion strains, locus YNL153C, strain GIM3, active compounds read low 1.01 | S. cerevisiae deletion strains, locus YNL175C, strain NOP13, active compounds read low 0.994 | S. cerevisiae deletion strains, locus YNL183C, strain NPR1, active compounds read low 0.935 | S. cerevisiae deletion strains, locus YNL197C, strain WHI3, active compounds read low 1 | S. cerevisiae deletion strains, locus YNL209W, strain ssb2, active compounds read low 0.992 | S. cerevisiae deletion strains, locus YNL224C, strain SQS1, active compounds read low 1 | S. cerevisiae deletion strains, locus YNL233W, strain BNI4, active compounds read low 1.01 | S. cerevisiae deletion strains, locus YNL248C, strain rpa49, active compounds read low 0.961 | S. cerevisiae deletion strains, locus YNL250W, strain rad50, active compounds read low 1.01 | S. cerevisiae deletion strains, locus YNL271C, strain bni1, active compounds read low 1.01 | S. cerevisiae deletion strains, locus YNL298W, strain CLA4, active compounds read low 1 | S. cerevisiae deletion strains, locus YNL307C, strain MCK1, active compounds read low 1.01 | S. cerevisiae deletion strains, locus YNL322C, strain KRE1 (second series), active compounds read low 0.993 | S. cerevisiae deletion strains, locus YNL322C, strain KRE1, active compounds read low 0.998 and 0.989 | S. cerevisiae deletion strains, locus YNR049C, strain mso1, active compounds read low 0.986 | S. cerevisiae deletion strains, locus YNR052C, strain pop2, active compounds read low 1.01 | S. cerevisiae deletion strains, locus YOL006C, strain TOP1, active compounds read low 1.05 | S. cerevisiae deletion strains, locus YOL012C, strain htz1 1.4 | S. cerevisiae deletion strains, locus YOL147C, strain pex11, active compounds read low 1 | S. cerevisiae deletion strains, locus YOR001W, strain rrp6, active compounds read low 0.985 | S. cerevisiae deletion strains, locus YOR061W, strain CKA2, active compounds read low 1 | S. cerevisiae deletion strains, locus YOR069W, strain VPS5, active compounds read low 1.01 | S. cerevisiae deletion strains, locus YOR070C, strain gyp1, active compounds read low 0.991 | S. cerevisiae deletion strains, locus YOR080W, strain dia2, active compounds read low 0.986 | S. cerevisiae deletion strains, locus YOR083W, strain WHI5 (second series), active compounds read low 1.03 | S. cerevisiae deletion strains, locus YOR083W, strain WHI5, active compounds read low 0.977 | S. cerevisiae deletion strains, locus YOR106W, strain vam3, active compounds read low 0.993 | S. cerevisiae deletion strains, locus YOR136W, strain idh2, active compounds read low 1.01 | S. cerevisiae deletion strains, locus YOR144C, strain elg1, active compounds read low 1.01 | S. cerevisiae deletion strains, locus YOR184W, strain ser1, active compounds read low 1.01 | S. cerevisiae deletion strains, locus YOR231W, strain MKK1, active compounds read low 0.995 | S. cerevisiae deletion strains, locus YOR265W, strain rbl2, active compounds read low 0.989 | S. cerevisiae deletion strains, locus YOR270C, strain vph1, active compounds read low 0.921 | S. cerevisiae deletion strains, locus YOR290C, strain snf2, active compounds read low 0.997 | S. cerevisiae deletion strains, locus YOR316C, strain cot1, active compounds read low 1 | S. cerevisiae deletion strains, locus YPL051W, strain arl3, active compounds read low 0.986 | S. cerevisiae deletion strains, locus YPL055C, strain LGE1, active compounds read low 1 | S. cerevisiae deletion strains, locus YPL078C, strain atp4, active compounds read low 0.986 | S. cerevisiae deletion strains, locus YPL106C, strain sse1, active compounds read low 1.01 | S. cerevisiae deletion strains, locus YPL240C, strain hsp82, active compounds read low 0.998 | S. cerevisiae deletion strains, locus YPL241C, strain CIN2, active compounds read low 1 | S. cerevisiae deletion strains, locus YPL256C, strain CLN2, active compounds read low 0.971 | S. cerevisiae deletion strains, locus YPR119W, strain clb2, active compounds read low 1 | S. cerevisiae deletion strains, locus YPR141C, strain kar3, active compounds read low 1.01 | S. cerevisiae deletion strains, locus YPR163C, strain tif3, active compounds read low 1.01 | S. cerevisiae deletion strains, locus YPR167C, strain met16, active compounds read low 1 | S. cerevisiae deletion strains, strain wtn01, active compounds read low 1.02 | S. cerevisiae strains, strain wild type, active compounds read low 1.01
